In general, inhibition refers to the drop in the measured response relative to a control, in per cent.

“And” between values parts separate entries of the source, which are not always exact repeats. Equal values may be shown once. The whole screen tested about 340,000 compounds, of which about 1,700 (0.5%) were called active. Rule as the data show it: active = inhibition above about 40%; inactive = the rest. For the sample, actives were picked, then their nearest neighbours and some compounds at random.

The record followed here is PubChem BioAssay AID504462 (Sanford-Burnham Center for Chemical Genomics, 2011).

The target in this assay is Cysteine protease ATG4B (Homo sapiens) (UniProt Q9Y4P1). Put plainly: blockers of ATG4B cysteine protease activity – biochemical, fluorescence, uHTS, primary screen (AID 504462). To be noted: ATG4B cleavage of LC3-PLA2, NBD-HPC fluorescence, 1 h; at 8.33 µM; active compounds read high.
Cysteine protease ATG4B (Homo sapiens), sequence (Q9Y4P1 whole entry, looked up): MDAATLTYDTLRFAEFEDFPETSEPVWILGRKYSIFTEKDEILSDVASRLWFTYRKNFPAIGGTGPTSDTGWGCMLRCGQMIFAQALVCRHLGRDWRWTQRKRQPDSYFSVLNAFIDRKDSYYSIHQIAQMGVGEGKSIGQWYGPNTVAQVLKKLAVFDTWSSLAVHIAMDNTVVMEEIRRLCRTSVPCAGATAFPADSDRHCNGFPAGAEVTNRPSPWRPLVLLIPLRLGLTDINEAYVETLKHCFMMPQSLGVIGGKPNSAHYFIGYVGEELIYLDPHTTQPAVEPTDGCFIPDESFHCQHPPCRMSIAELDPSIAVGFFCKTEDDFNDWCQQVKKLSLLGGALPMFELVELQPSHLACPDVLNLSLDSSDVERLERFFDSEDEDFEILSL
With `CN1C(=O)[C@H]2[C@@H](C3CC3)N3C(=O)CN(Cc4ccccc4)C(=O)[C@@]3(C)[C@H]2C1=O`, the inhibition was 0.76% (inactive).
The value for `Cc1cccc(C)c1N1CCN(S(=O)(=O)N2CCOCC2)CC1` was 19.1% (inactive).
As for `O=C(c1cc(-c2cccc(O)c2)on1)N1CCc2ccccc2C1`, the inhibition is 35.8% (inactive).
As to `CCN(CC(=O)Nc1c(F)cccc1F)C(=O)c1ccc(-c2ccccc2)cc1`, the inhibition is 4.11% (inactive).
As for `CS(=O)(=O)N(Cc1ccccc1Cl)c1ccc(C(=O)NCc2cccnc2)cc1`, the inhibition is -9.46% (inactive).
For `Cc1ccc(C2=Nc3c(ccc4ccccc34)C(c3ccncc3)=NN2)cc1`, the inhibition is 60.3% (active).
The value for `O=C(NCC1COc2ccccc2O1)C1(c2ccccc2)CCCC1` (stereo unspecified) was 4.25% (inactive); that for `O=C1C[C@@H]2c3c(cccc3CN1Cc1ccccc1)C[C@@H](O)[C@H]2O` was 0.85% (inactive); that for `COc1cccc(NC(=O)C/C(C)=N/NC(=O)C2CCCCC2)c1` was 1.29% (inactive).
In the case of `CCCc1[nH]nc2c1C(c1ccc(OC(=O)c3ccco3)cc1)C(C#N)=C(N)O2` (stereo unspecified), the inhibition is 69.2% (active).
In the case of `CCOC(=O)c1ccc(-n2c(CCC(=O)O)ccc2-c2ccccc2)cc1` it was 9.28% (inactive); in that of `O=S(=O)(c1ccc(F)cc1)N1CCN(C(=S)NCc2ccco2)CC1`, 0.75% (inactive); in that of `COc1cc(C)c(S(=O)(=O)N2CCOCC2)c(C)c1C`, -9.43% (inactive).
With `NC(=O)c1sc2nc3c(c(-c4ccccc4)c2c1N)CCC3`, the inhibition is 42.3% (active).
As for `Cc1ccc(C(=O)C[n+]2cc(-c3ccccc3)n3c2CCCCC3)cc1`, the inhibition was 10.8% (inactive) and 3.23% (inactive).
As to `Cn1nc(C(C)(C)C)c(NC(=O)c2sccc2Cl)c1C(C)(C)C`, the inhibition was 8.72% (inactive).
The value for `COc1ccc(S(=O)(=O)Nc2cc(C)on2)cc1NC(C)=O` was -6.89% (inactive); that for `CCN1C[C@@H]2[C@@H]3C(=O)N(Cc4ccccc4)C(=O)[C@@H]3[C@](C)(C1=O)N2C(=O)c1ccc(C(C)(C)C)cc1` was -18.2% (inactive).
Turning to `CCc1nc(N2CCN(C(C)=O)CC2)c2c3c(sc2n1)CCCC3`, the inhibition is 45.4% (active).
The value for `O=C(c1cccs1)N1CCN(Cc2ccc3c(c2)OCO3)CC1` was -7.13% (inactive); that for `CC(=O)Nc1ccc(NC(=O)CSc2nnnn2-c2ccccc2F)cc1` was 2.29% (inactive).
In the case of `O=C(c1n[nH]c2c1CCC2)N1CCCC(Nc2cccc(F)c2)C1` (stereo unspecified) it was 5.08% (inactive); in that of `NS(=O)(=O)c1ccc(CCNc2nc(C(F)(F)F)nc3ccccc23)cc1`, -2.12% (inactive); in that of `Cc1ccc(-n2c(SCC(=O)N/N=C/C=C/c3ccccc3[N+](=O)[O-])nc3ccccc3c2=O)cc1`, 54.4% (active).
The value for `Cc1cc(NC(=O)c2ccco2)c(=O)n(Cc2c(F)cccc2Cl)c1` was 4.88% (inactive); that for `COc1ccc(C(=O)NC(C)Cn2nc(C)cc2C)cc1OC1CCN(C(C)=O)CC1` (stereo unspecified) was 3.85% (inactive).
